# Among all 1,500 compounds or so, about 390 (26%) were called active. These entries were drawn from the full list. Results with a measured potency or affinity are listed apart. Values without a mark were called inactive. How the calls were made is not given here.
# Target: Histone-lysine N-methyltransferase NSD2 (Homo sapiens) (UniProt O96028)
# Experiment: blockers of NSD2 H4 peptide methylation – biochemical, AlphaScreen, cherry-picked samples, dose response (AID 1053173);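 further: 0% = neutral control wells and -100% = positive control wells on each plate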
# Settings: 120 min; series mostly up to 10 µM; activity change, negative = inhibition: at the top concentration
# Histone-lysine N-methyltransferase NSD2 (Homo sapiens), sequence (O96028 whole entry, looked up): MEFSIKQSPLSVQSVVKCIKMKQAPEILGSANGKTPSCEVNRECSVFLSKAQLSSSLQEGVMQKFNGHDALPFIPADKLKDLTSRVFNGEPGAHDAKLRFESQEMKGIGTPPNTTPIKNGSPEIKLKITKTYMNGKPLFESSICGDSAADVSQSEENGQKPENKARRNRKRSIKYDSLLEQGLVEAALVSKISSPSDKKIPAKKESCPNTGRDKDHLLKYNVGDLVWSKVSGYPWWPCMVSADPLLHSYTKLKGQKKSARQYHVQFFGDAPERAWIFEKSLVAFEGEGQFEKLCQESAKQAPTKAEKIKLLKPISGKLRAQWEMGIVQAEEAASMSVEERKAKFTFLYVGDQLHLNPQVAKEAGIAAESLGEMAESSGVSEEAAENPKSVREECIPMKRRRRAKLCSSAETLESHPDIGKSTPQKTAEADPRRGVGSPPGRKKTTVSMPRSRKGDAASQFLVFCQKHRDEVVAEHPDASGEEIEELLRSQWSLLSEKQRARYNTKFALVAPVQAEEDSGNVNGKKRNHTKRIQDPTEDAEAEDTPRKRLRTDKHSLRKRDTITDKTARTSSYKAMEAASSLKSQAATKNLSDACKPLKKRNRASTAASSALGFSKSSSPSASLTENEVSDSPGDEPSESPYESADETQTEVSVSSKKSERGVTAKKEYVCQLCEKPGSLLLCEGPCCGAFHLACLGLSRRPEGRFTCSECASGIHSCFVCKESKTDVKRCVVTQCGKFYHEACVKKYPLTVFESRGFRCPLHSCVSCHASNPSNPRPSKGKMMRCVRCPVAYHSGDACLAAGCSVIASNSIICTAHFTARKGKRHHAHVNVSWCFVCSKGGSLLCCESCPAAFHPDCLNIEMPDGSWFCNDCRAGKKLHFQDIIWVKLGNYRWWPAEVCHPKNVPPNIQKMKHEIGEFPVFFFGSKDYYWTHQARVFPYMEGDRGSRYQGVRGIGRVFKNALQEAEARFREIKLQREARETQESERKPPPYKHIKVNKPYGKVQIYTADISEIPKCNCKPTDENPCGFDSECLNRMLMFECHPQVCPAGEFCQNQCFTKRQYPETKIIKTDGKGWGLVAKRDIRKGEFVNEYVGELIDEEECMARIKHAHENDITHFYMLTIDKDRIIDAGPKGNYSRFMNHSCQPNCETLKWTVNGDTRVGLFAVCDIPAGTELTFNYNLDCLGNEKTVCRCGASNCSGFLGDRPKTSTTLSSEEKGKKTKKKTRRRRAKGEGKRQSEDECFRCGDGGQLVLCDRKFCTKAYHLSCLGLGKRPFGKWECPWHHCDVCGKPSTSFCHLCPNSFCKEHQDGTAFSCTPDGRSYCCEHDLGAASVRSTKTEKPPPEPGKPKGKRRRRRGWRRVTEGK
row,SMILES,"activity change, negative = inhibition [%]"
1,CCc1cc(OCCN2C(=O)NC(C)(C)C2=O)ccc1Cl,1.68
2,S=C1NCN(Cc2ccco2)CN1CCc1ccccc1,5.17
3,Cc1ncc(CO)c2c1Oc1nc(-c3ccccc3)nc(SCC(=O)N3CCOCC3)c1C2,-9.28
4,CCOC(=O)C(CCCP(=O)(c1ccccc1)c1ccccc1)(NC(C)=O)C(=O)OCC,5.47
5,O=C(Cn1cc(C(F)(F)F)ccc1=O)Nc1ccc2c(c1)OCCO2,6.43
6,Cc1ccc(Nc2nnc(SCC(=O)Nc3ccc(S(=O)(=O)N4CCOCC4)cc3)s2)cc1,2.86
7,CCN(CC)c1ccc(NC(=O)COC(=O)c2ccc3ccccc3n2)cc1,-7.11
8,COC(=O)C(C)(C)NC(=O)c1cccs1,-0.795
9,COc1ccc(OC)c(-c2csc(-c3cccs3)n2)c1,1.38
10,COc1ccc(NC(=O)CN2CCN(S(=O)(=O)N3CCCCCC3)CC2)cc1,-1.77
11,CCOC(=O)c1ccc(S(=O)(=O)N2CCN(c3ccccn3)CC2)cc1,-2.16
12,O=C(Nc1ccccc1)OCCCCOC(=O)Nc1ccccc1,4.68
13,CCc1nc2ccc(C)cc2c(C(=O)NC2CCCCC2C)c1C (stereo unspecified),-2.38
14,O=C(O)c1ccccc1NS(=O)(=O)c1ccc2ccccc2c1,1.41
15,CCOc1ccccc1Nc1nnc(SCc2ccc(C(=O)OC)o2)s1,-2.68
16,COCCNC(=O)c1ccc(CN2CCc3ccccc3C2)cc1,-4.36
17,Cc1ccc(C(=O)Cn2cc([N+](=O)[O-])nc2C)cc1,7.26
18,CC(C)(C)C1CCC2(CC1)C(Nc1cccc(C(F)(F)F)c1)=NC(=S)N2CC#N (stereo unspecified),2.06
19,COc1ccc(CCC(=O)NCCOc2ccccc2Cl)cc1,-0.849

row,SMILES,"activity change, negative = inhibition [%]"
1,CSc1nsc(SCC(=O)Nc2cccc(NC(C)=O)c2)n1,-3.52
2,Cc1cccnc1NC(=O)c1ccc(S(=O)(=O)N2CC(C)OC(C)C2)cc1 (stereo unspecified),1.6
3,O=C1CCCC(O)=C1N=Nc1cccc(C(=O)O)c1,-10.6
4,O=C(NNC(=O)c1cccs1)c1ccc(Cl)c([N+](=O)[O-])c1,-1.5
5,O=C(CC(=O)NCCc1ccccc1)NCCc1ccccc1,2.4
6,O=C(CNC(=O)c1ccco1)NCC(=O)OCc1ccccc1Cl,-2.17
7,COc1ccccc1C(=O)NNC(=O)Cc1ccccc1,0.425
8,CC(C)CC(=O)N1CCC(O)(CS(=O)(=O)Cc2ccccc2Cl)CC1,-0.256
9,O=C(NC1=NCCS1)c1csc2ccccc12,3.99
10,O=C(Nc1cc(C(F)(F)F)ccc1N1CCCC1)C1CC(=O)N(Cc2ccccc2)C1 (stereo unspecified),-0.7
11,Cc1cc(C)c(NC(=S)N(C)C)cc1C,6.18
12,COc1ccc(C2/C(=C(\O)c3cccc(OC)c3)C(=O)C(=O)N2c2ccccn2)cc1 (stereo unspecified),-2.01
13,COc1ccc(C(=O)N[C@H](C(=O)NCc2ccc(C)cc2)C(C)C)cc1,-3.5
14,Cc1ccc(C)c(S(=O)(=O)N2CCCOC2CNC(=O)C(=O)NCc2cccnc2)c1 (stereo unspecified),-1.12
15,Nc1c2c(=O)[nH]c(O)cc2nn1-c1ccccc1,-2.54
16,COc1ccc(OC)c(C(=O)Nc2c(O)ccc3ccccc23)c1,0.436
17,O=c1[nH]c(CN2CCCCC2)ccc1O,-3.02
18,Cc1cc(=O)n2[nH]c(-c3ccco3)nc2n1,-15.9
19,Cc1onc(-c2c(Cl)cccc2Cl)c1C(=O)ONC(=O)c1cc(C(F)(F)F)cc(C(F)(F)F)c1,5.31

row,SMILES,"activity change, negative = inhibition [%]"
1,O=[N+]([O-])c1ccc(-c2cccnc2)cc1,-0.274
2,O=c1c2ccc([N+](=O)[O-])cc2sn1-c1ccccc1,-8.02
3,CCOc1ccccc1NCc1nnc(-c2ccccc2)o1,1.86
4,O=C(c1cc(-c2ccc(Cl)c(Cl)c2)on1)N1CCCCCC1,3.26
5,COc1ccc(C)cc1S(=O)(=O)Nc1ccccc1C,2.58
6,O=[N+]([O-])c1ccc(N(CC(O)CN2CCCCC2)S(=O)(=O)c2ccccc2)cc1 (stereo unspecified),2.36
7,O=S(=O)(c1ccc2c(c1)nc1n2CCC1)N1CCOCC1,-0.647
8,CCCc1nc2sc3ccccc3c(=O)c2c(=O)n1Cc1ccccc1,-0.876
9,COc1ccc(CCNc2c([N+](=O)[O-])ncn2C)cc1OC,4.09
10,CCOc1ccccc1N(CC(=O)NCCc1ccc(OC)c(OC)c1)S(=O)(=O)c1ccccc1,0.589
11,COCc1[nH][nH]c(=O)c1C=NCC(=O)OC,-0.914
12,N=C1C(c2nc(-c3ccc(F)cc3)cs2)=C(O)CN1Cc1ccc(Cl)cc1,0.005
13,CC(C)(C)c1[nH]nc2c1C(C1C=CCCC1)C(C#N)=C(N)O2 (stereo unspecified),0.027
14,O=C(NC1CCCCC1)c1ccc(S(=O)(=O)NCc2ccco2)cc1,-4.03
15,Cn1c(=O)c2c(-c3ccccc3)n(Cc3cccnc3)cc2n(C)c1=O,-1.34
16,CCOC(=O)c1c(C)[nH]c(C(=O)NCCN2CCOCC2)c1C,-4.3
17,O=C(CCCN1C(=O)/C(=C/c2ccccc2)SC1=S)Nc1ccc(C(=O)O)c(O)c1,-8.83
18,O=C(CCCN1C(=O)/C(=C/c2cccs2)SC1=S)Nc1ccc(O)c(C(=O)O)c1,-19.5
